# Results from article PMC4336329 (PLoS ONE, 2015).
# In all, about 310,000 compounds went through this assay and about 14,000 (4.5%) showed an effect of 50% or more. The effect is printed as a negative number. What follows is part of a selection rich in strong results, with near analogues and random picks from the rest.
# Biological target: human ether-à-go-go-related gene (hERG) potassium channel (human, UniProt Q12809)
# Assay: primary screen, population patch clamp on CHO cells stably expressing hERG; higher = less effect of the substance
# Method: Briefly, Chinese hamster ovary (CHO) cells stably expressing the hERG channel were dislodged from tissue culture flasks and dispensed into PPC plates. […] During the recording, background leak currents were estimated by a 100 ms step to -80 mV from an initial holding potential of -70 mV and subtracted from the subsequent current measurement. The campaign was conducted in two phases using slight differences in recording protocol. In the first phase, the initial voltage pulse used a 100 ms step to -30 mV from a holding potential of -70 mV, a 2 s conditioning step to +25 mV, and a 2 s test step to -30 mV. During the second phase of the screen, the potential during the conditioning step was raised to +45 mV. In both phases of the campaign, a secondary voltage pulse was applied using the same parameters as the second phase initial pulse. The initial and secondary pulses were applied in the absence of compound, and upon application of 1 μM and 10 μM test concentrations. […]
# 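Further: peak tail current of the secondary pulse compared with the same well before compound.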
# human ether-à-go-go-related gene (hERG) potassium channel, sequence (Q12809 whole entry, looked up): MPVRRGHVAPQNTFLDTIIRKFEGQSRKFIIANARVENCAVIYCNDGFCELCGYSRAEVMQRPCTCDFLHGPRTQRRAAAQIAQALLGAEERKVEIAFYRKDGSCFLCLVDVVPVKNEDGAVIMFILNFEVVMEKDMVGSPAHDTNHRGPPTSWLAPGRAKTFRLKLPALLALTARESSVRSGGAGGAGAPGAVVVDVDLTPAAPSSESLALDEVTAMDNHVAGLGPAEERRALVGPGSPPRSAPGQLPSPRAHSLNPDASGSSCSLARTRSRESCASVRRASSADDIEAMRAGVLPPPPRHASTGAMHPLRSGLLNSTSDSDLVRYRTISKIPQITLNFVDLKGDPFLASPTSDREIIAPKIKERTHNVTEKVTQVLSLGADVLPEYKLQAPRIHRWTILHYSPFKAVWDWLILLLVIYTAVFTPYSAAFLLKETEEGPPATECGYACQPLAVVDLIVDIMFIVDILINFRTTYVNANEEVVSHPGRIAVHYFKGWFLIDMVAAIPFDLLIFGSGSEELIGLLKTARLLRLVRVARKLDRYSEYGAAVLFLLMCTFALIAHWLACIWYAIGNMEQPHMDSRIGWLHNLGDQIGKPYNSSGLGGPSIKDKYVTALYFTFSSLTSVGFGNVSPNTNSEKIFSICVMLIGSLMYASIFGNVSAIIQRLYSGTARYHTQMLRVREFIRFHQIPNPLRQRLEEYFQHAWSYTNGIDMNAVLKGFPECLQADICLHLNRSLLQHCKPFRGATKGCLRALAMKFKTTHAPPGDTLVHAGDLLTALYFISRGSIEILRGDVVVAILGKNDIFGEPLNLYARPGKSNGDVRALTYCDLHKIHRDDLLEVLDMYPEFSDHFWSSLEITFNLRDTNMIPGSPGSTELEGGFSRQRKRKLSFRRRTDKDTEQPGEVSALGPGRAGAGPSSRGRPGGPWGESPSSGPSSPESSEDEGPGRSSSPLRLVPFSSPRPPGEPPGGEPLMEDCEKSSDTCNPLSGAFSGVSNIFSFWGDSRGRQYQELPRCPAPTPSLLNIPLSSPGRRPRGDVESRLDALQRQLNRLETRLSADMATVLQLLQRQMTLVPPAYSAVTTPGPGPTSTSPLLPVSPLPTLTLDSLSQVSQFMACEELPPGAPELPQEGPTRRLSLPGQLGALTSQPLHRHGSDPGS
row,Structure (SMILES),"hERG current change (%, negative = inhibition) at 10uM [%]"
1,CC1CCCCN1C(=O)c1ccc(S(=O)(=O)N2CCCCC2C)cc1 (stereo not shown),-9.35
2,CC(C)(C)c1cc(CCC(=O)Nc2ccncc2)cc(C(C)(C)C)c1O,-16.6
3,O=C(Nc1ccc(Br)cc1)C1CCN(C(=O)c2ccco2)CC1,-14
4,Cc1ccccc1NC(=O)c1ccccc1O,9.03
5,O=C(COc1ccc(/C=N/NC(=O)c2cc3ccccc3o2)cc1Cl)Nc1ccccc1,6.96
6,CC1=NN(C(=O)c2nn(C)cc2Br)C(O)(C(F)(F)F)C1 (stereo not shown),10.3
7,CC(C)(C)C(=O)N1CCC(O)(CS(=O)(=O)c2ccc(Cl)c(Cl)c2)CC1,-5.3
8,Cl.O=C(NCC(c1cccs1)N1CCOCC1)c1cc2ccccc2o1 (stereo not shown),-15.7
9,COc1ccc(S(=O)(=O)N(C)c2ccc(C(=O)Nc3ccccc3C(=O)N3CCOCC3)cc2)cc1,-6.94
10,FC(F)(F)c1cccc(-c2cc(C3CCNCC3)[nH]n2)c1,-44.3
11,COc1cc(NC(=S)NCc2cccnc2)c(OC)cc1Cl,-27.9
12,COCCn1c(SCC(=O)Nc2ccc(OC)cc2)nnc1-c1ccoc1C,-3.58
13,O=[N+]([O-])c1ccc2c(c1)C(N1CCOCC1)/C(=C/COc1ccc(Cl)cc1Cl)O2 (stereo not shown),-1.06
14,Cc1cccn2c(=O)c3cc(C(=O)NCc4cccnc4)c(=N)n(CC4CCCO4)c3nc12 (stereo not shown),-75.6
15,COc1ccc(C(CCN2CCCC2)c2c(OC)cc(OC)c3c(-c4ccccc4)cc(=O)oc23)cc1 (stereo not shown),-52.7
16,COCCn1c(=S)[nH]c2cc(C(=O)N(CCO)Cc3ccccc3)ccc2c1=O,4.32
17,O=C(NC1CCCc2c1cnn2-c1cc(F)cc(F)c1)c1cc[n+]([O-])cc1 (stereo not shown),-37.1
18,CCOC(=O)C1(Cc2ccccc2)CCN(Cc2cnn(-c3ccccc3)c2)CC1,-81.4
19,COc1ccc(N2CCN(CCCNC(=O)Cn3c(=O)c4cccn4c4ccccc43)CC2)cc1,-43.7
20,Cc1cccc(N2CCN(C(=O)c3ccc4c(c3)CCN4S(C)(=O)=O)CC2)c1C,-14.8
21,O=C(NCCc1ccccc1Cl)C1CCN(S(=O)(=O)c2cccs2)CC1,-34.8
22,O=C(Nc1nc2ccccc2n1CCN1CCCCC1)c1ccco1,-54.8
23,CCn1nc(C)cc1C(=O)N1CCCC(C(=O)c2ccccc2SC)C1 (stereo not shown),-1.16
24,COc1ccc(CNC(=O)C(=O)NCC2CCCO2)cc1 (stereo not shown),9.7
25,CCCn1c2ccccc2c2cc(C(=O)O)ccc21,6.24

row,Structure (SMILES),"hERG current change (%, negative = inhibition) at 10uM [%]"
1,CS(=O)(=O)Nc1ccc(C(=O)Nc2ccccc2-c2ccccc2)cc1,-65.9
2,CC1C/C(=C\c2cccnc2)C(=O)/C(=C/c2cccnc2)C1 (stereo not shown),-63.1
3,COC(/C=C/Nc1ccc(C)cc1)=C(C#N)C#N,-38
4,O=C(Nc1ccc(CN2CCCCC2)cc1)c1cccc(F)c1,-40
5,O=C(Nc1ccccc1)N(CCc1nc2ccccc2[nH]1)C1CCCC1,-24
6,N#C/C(=C\C=C\c1ccccc1)c1nc(-c2ccc3c(c2)OCO3)cs1,-3.96
7,O=C(O)C/C(=C\c1ccc(Cl)cc1)c1nc2ccccc2o1,6.78
8,Cc1ccc2c(c1)-c1c(cnn1CC(=O)N(Cc1ccco1)C1CCCCC1)CO2,-13
9,COc1ccc(-c2cnc(SCCNC(=O)c3ccc4c(c3)OCO4)[nH]2)cc1,-5.44
10,N#C/C(=C\c1c(N2CCOCC2)nc2ccccn2c1=O)S(=O)(=O)c1ccccc1,-63.2
11,Cn1c(N)c(C(=O)COC(=O)CCC2CCCCC2)c(=O)n(C)c1=O,-73.6
12,C/C=C/c1cc(OC)c2c(c1)[C@H](C)[C@@H](c1ccc(O)c(OC)c1)O2,15.9
13,CC(C)Cc1nnc(NC(=O)CCC(=O)N2CCN(c3ccc(Cl)cc3)CC2)s1,-3.51
14,O=C(Nc1ccc(Oc2ccc(NC(=O)c3ccco3)c(NC(=O)c3ccco3)c2)cc1)c1ccco1,-13.5
15,COc1ccc(CCN(C)C(=O)c2oc3ccccc3c2C)cc1OC,-0.562
16,O=C(CN1C(=O)c2ccccc2S1(=O)=O)c1ccc(OC(F)F)cc1,-23
17,Cl.N=c1sccn1CC(=O)Nc1ccc(SC(F)F)cc1,-62.1
18,CC(=O)Nc1c2c(nn1-c1ccccc1C)CS(=O)C2 (stereo not shown),18.7
19,COc1ccc(/C=C2\SC(=S)N(CCC(=O)Nc3ccccn3)C2=O)cc1OC,26.2
20,CCn1c(SCC(=O)Nc2ccc3c(c2)OCO3)nc2c1c(=O)n(C)c(=O)n2C,-0.539
21,Cc1cccc(N2CCN(CC(O)COCc3cccs3)CC2)c1C (stereo not shown),-70.8
22,Br.Cc1nc2ncccn2c1-c1csc(Nc2ccc(S(N)(=O)=O)cc2)n1,0.703
23,Cc1ccc(Cn2nnnc2CN2CCC(NC(=O)c3ccccc3F)CC2)cc1,-27.2
24,CC(=O)O[C@H]1CC[C@H]2[C@@H]3CCc4cc(O)ccc4[C@H]3CC[C@]12C,-5.79
